Source: PubChem BioAssay (NCI)
The panel holds about 83,000 compounds, 20% with a hit somewhere; the sample as a whole holds those more often.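 Compound tested at a single concentration for 48 hours in 96-well plates; a percent growth value below 10 was scored as active.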 Unmarked numbers belong to inactive results. Activity calls are given as the source filed them.

Columns and labels:
Assay in all cases: NCI-60 one-dose screen, 48 h (100 = growth as untreated, 0 = no growth, -100 = all killed)
Conditions in all cases: 10 µM unless noted
NCI-H23 lung = system: NCI-H23 lung
NCI-H226 lung = system: NCI-H226 lung
NCI-H322M lung = system: NCI-H322M lung
HOP-62 NSCLC = system: HOP-62 NSCLC
NCI-H460 lung = system: NCI-H460 lung
HOP-92 NSCLC = system: HOP-92 NSCLC
NCI-H522 lung = system: NCI-H522 lung
A549/ATCC NSCLC = system: A549/ATCC NSCLC
786-0 renal = system: 786-0 renal
COLO 205 colon = system: COLO 205 colon
DU-145 prostate = system: DU-145 prostate
K-562 leukemia = system: K-562 leukemia
MALME-3M melanoma = system: MALME-3M melanoma
MDA-MB-231 breast = system: MDA-MB-231 breast
RXF 393 renal = system: RXF 393 renal
SF-268 CNS = system: SF-268 CNS
SF-295 CNS = system: SF-295 CNS
SF-539 CNS = system: SF-539 CNS
UACC-257 melanoma = system: UACC-257 melanoma
M14 melanoma = system: M14 melanoma

| SMILES | growth (NCI-H23 lung) | growth (NCI-H226 lung) | growth (NCI-H322M lung) | growth (HOP-62 NSCLC) | growth (NCI-H460 lung) | growth (HOP-92 NSCLC) | growth (NCI-H522 lung) | growth (A549/ATCC NSCLC) | growth (786-0 renal) | growth (COLO 205 colon) | growth (DU-145 prostate) | growth (K-562 leukemia) | growth (MALME-3M melanoma) | growth (MDA-MB-231 breast) | growth (RXF 393 renal) | growth (SF-268 CNS) | growth (SF-295 CNS) | growth (SF-539 CNS) | growth (UACC-257 melanoma) | growth (M14 melanoma) |
| --- | --- | --- | --- | --- | --- | --- | --- | --- | --- | --- | --- | --- | --- | --- | --- | --- | --- | --- | --- | --- |
| CCOC(=O)c1cnc2ccc(Br)cc2c1Nc1cccc(S(N)(=O)=O)c1 | 93% | 88.6% | 105% | 97.1% | 105% | 91.1% | 96.6% | 101% | 105% | 128% | 103% | 90.7% | 101% | 89.9% | 90.8% | 88.1% | 95.5% | 99% | 105% | 110% |
| CCN(CCO)CCC(=O)c1ccc([N+](=O)[O-])cc1 | 102% | 99.5% | 101% | 109% | 111% | 92.9% | 100% | 103% | 103% | 116% | 103% | 101% | 102% | 115% | 106% | 97% | 103% | 105% | 105% | 106% |
| COc1ncc(-c2ccc3nc(N)n(-c4ccccc4C(F)(F)F)c(=O)c3c2)cc1S(=O)(=O)Nc1ccc(F)cc1F | 30.6% | 88.9% | -11.6% (active) | 82.4% | 28.1% | 25.3% | 46.8% | 29% | 33.7% | -66.2% (active) | 32.3% | 61.5% | 76.2% | -11% (active) | 10.6% | 46.1% | 33.4% | 6.32% (active) | 82.5% | 8.91% (active) |
| c1coc2occoc=2o1 | 104% | 97.2% | 110% | 94.7% | 113% | 85.8% | 91.7% | 97% | 102% | 122% | 111% | 99.1% | 103% | 108% | 117% | 105% | 99.1% | 95.2% | 106% | 101% |
| N#CCCc1c[nH]c2ccccc12 | 105% | 90.3% | 94.1% | 82% | 97.7% | 75.5% | 94.6% | 89% | 104% | 99.5% | 107% | 85.4% | 98.9% | 97.1% | 107% | 91% | 98.3% | 95.9% | 90.9% | 94.7% |
| COc1ccc(-c2ccc(NNC(=O)c3ccc(F)cc3)nn2)cc1OC | 83.7% | 70% | 72.2% | 57.6% | 93.2% | 8.49% (active) | 72.8% | 72.4% | 63.4% | 75.6% | 65.6% | 55% | 98.8% | 36.2% | 19.5% | 58.2% | 84.7% | 65.8% | 102% | 100% |
| CC(C)=CC/C=C(/C)[C@H]1CC[C@]2(C)[C@@H]1CC[C@@H]1[C@@]3(C)CCC(=O)NC(C)(C)[C@@H]3CC[C@]12C | 13.6% [100 µM] | -1.12% [100 µM] (active) | 36.1% [100 µM] | 14.3% [100 µM] | -16.7% [100 µM] (active) | -6.9% [100 µM] (active) | -58% [100 µM] (active) | 15.3% [100 µM] | -33% [100 µM] (active) | -0.368% [100 µM] (active) | 12.2% [100 µM] | 6.71% [100 µM] (active) | -85.2% [100 µM] (active) | -35.9% [100 µM] (active) | -72.3% [100 µM] (active) | 10.9% [100 µM] | -22.5% [100 µM] (active) | -92.2% [100 µM] (active) | 14.8% [100 µM] | 15.7% [100 µM] |
| CC(C)C1=NOC(=O)C1=Cc1cn(-c2ccccc2)nc1-c1ccc(Br)cc1 | 85.8% | 93.7% | 90.5% | 91.3% | 83.5% | 83.1% | 86% | 98.2% | 82.9% | 97.8% | 92.9% | 43.4% | 87.7% | 91.5% | 70.3% | 102% | 96.8% | 78.5% | 100% | 76.6% |
| C=CCCC1(C)NC(=O)NC1=O (stereo not given) | 96.5% | 105% | 108% | 84% | 104% | 87.1% | 86.1% | 93.4% | 93.5% | 102% | 102% | 83.3% | 111% | 101% | 121% | 98% | 95.7% | 104% | 104% | 98.1% |
| COc1cc(C(=O)/C=C/c2c(-c3ccc(F)cc3)nc3sccn23)cc(OC)c1OC | 56.5% | 76.1% | 29.9% | 61.3% | -1.39% (active) | -14.9% (active) | -18.2% (active) | 41.1% | 61.5% | 12.3% | 27.4% | 39.1% | 33.6% | 51% | -50.6% (active) | 25.4% | 3.82% (active) | -57.9% (active) | 39.9% | 35.3% |
| Cc1cccc(C[C@H](NC(=O)Nc2ccc(Cl)cc2F)C(=O)N[C@@H]2C(=O)N3C[C@H](OC(=O)CCN(C)C)C[C@H]3C(=O)N3CCCC[C@H]3C(=O)N[C@@H](C)C(=O)N3C[C@H](C)C[C@H]3C(=O)O[C@H]2C)c1 | 34.4% | 28% | 59.2% | 35% | 13.6% | 19.1% | 24.6% | 25.4% | 22.5% | 9.51% (active) | 23.7% | 15.8% | 27.1% | 1.21% (active) | 18.7% | 24.8% | 7.95% (active) | 35.6% | 16.3% | 16.5% |
| COc1cc(/C=C/C(=O)/C=C/c2ccc(-n3ccnc3)cc2)ccc1O | 60.6% | 77.9% | 94.8% | 97.9% | 76.4% | 85.2% | 89.5% | 69.3% | 107% | 52.4% | 54.4% | 7.93% (active) | 79.3% | 63.7% | 26.8% | 54.8% | 75.2% | -0.198% (active) | 84.7% | 104% |
| COc1ccc(/C=C/C=C\C(=O)c2ccc(-n3ccnc3)cc2)cc1 | 94.1% | 84.3% | 101% | 101% | 92.7% | 96.5% | 85.3% | 81.9% | -0.616% (active) | 101% | 98% | 66.2% | 92.8% | 94% | 92.7% | 96.2% | 99.7% | 97.9% | 93.1% | 21.3% |
| O=C(Nc1ccc(Oc2ccc(F)cc2)c(Cl)c1)c1cnccn1 | 65.6% | 74.4% | 82.2% | 56.2% | 28% | 58.2% | 54.2% | 43.7% | 81% | 69.3% | 79.5% | 21.1% | 70.1% | 58.7% | 72.3% | 72.2% | 72.9% | 67.1% | 79.8% | 92.4% |
